# HPGD inh: qHTS Assay for Inhibitors of HPGD (15-Hydroxyprostaglandin Dehydrogenase) | 15-hydroxyprostaglandin dehydrogenase [NAD(+)] (Homo sapiens), P15428 | purified HPGD, NADH fluorescence kinetic, PGE2 substrate | Potency, µM, inactives show at the highest dose activity change, negative = inhibition, most hits filed as inhibitors | 150,000 tested, 4.3% active | AID 894, 2007; note: potency is the fitted concentration of half-maximal effect
#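 20 nM HPGD preincubated 15 min at room temperature with compound in 50 mM Tris-HCl pH 8, 0.01% Tween 20. Started with 1 mM NAD+ and 30 uM prostaglandin E2; NADH fluorescence (360/450 nm) read 5 times over 30-s intervals, last minus first.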
# IMPase inh: qHTS Assay for Identifying the Cell-Membrane Permeable IMPase Inhibitors; AID 901, 2007; inhibition (IP1 accumulation), % at 46.1 µM; 120,000 tested, under 10 active; Inositol monophosphatase 1 (Rattus norvegicus), P97697; CHO-M1 cells, IP1 accumulation, HTRF TR-FRET ratio; active = well fitted curve in the direction sought with a large enough effect in the signal ratio, not every such curve was filed as active; inconclusive = small, poorly fitted or top-dose-only effect, or a change in a side signal; inactive = no such curve, though single readings can be large or run the other way; the % refers to the signal ratio;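 note: cells stimulated with carbachol in lithium chloride buffer; plate controls were DMSO basal wells for no effect and reference inhibitor wells for full effect; higher means more IMPase inhibition seen as more IP1 and lower FRET ratio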
#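 Seeded CHO-M1 cells were dosed with compound at up to 46 uM, stimulated with carbachol for 30 min, then lysed in IP-One detection reagents. Higher IP1 lowers the TR-FRET signal.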
# ALDH1A1 block: qHTS Assay for Inhibitors of Aldehyde Dehydrogenase 1 (ALDH1A1). 220,000 tested, 7.3% active. Aldehyde dehydrogenase 1A1 (Homo sapiens), P00352. AID 1030, 2008. Potency, µM (highest dose often 75.3 µM), for the others: at the top dose activity, negative = inhibition, usual class: inhibitors. Purified ALDH1A1, NADH fluorescence, propionaldehyde substrate;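 note: potency is the fitted concentration of half-maximal effect; plate controls were no enzyme wells and a reference inhibitor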
# Target sequence (P00352 whole entry, looked up): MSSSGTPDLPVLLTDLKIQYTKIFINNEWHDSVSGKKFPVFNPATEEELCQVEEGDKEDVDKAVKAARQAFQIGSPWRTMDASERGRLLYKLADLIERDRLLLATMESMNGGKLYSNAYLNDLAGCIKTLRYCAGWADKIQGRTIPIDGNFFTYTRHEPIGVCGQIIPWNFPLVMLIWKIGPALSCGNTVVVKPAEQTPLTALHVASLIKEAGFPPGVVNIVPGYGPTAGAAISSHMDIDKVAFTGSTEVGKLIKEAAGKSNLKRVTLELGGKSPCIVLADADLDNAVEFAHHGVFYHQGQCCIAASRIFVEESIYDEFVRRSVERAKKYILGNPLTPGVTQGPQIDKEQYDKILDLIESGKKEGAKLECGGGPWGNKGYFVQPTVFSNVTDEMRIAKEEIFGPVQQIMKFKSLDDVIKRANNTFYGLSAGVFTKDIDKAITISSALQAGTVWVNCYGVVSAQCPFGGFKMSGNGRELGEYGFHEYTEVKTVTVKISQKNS
# Starred values were filed as active, the others as inactive; ? = inconclusive; · = no result shown; [ ] = remark or other dose. Most compounds without a hit are left out; they make up all but 9% or so of the library. Unless noted, calls come from the whole dose curve; as a rule, active = well fitted inhibition curve with a large enough effect (not every such curve was filed as active); inconclusive = small, poorly fitted or top-dose-only effect, or another doubt; inactive = no such curve, though single readings can be large or run the other way. Unless noted, % is set by controls: 0 for no effect and ±100 for the full control effect.
SMILES,HPGD inh,IMPase inh,ALDH1A1 block
CCOc1ccc(C(=O)NC(=S)Nc2ccc(NC(=O)CC)cc2)cc1[N+](=O)[O-],-20%,·,?
COc1cc(NC(=O)CSc2nnnn2Cc2ccccc2)cc(OC)c1,·,·,-5%
Cn1cccc1Cc1nnc(SCC(=O)Nc2ccc3c(c2)OCCO3)n1-c1ccc(F)cc1,0%,1,20µM*
COc1cc(O)c(C(=O)/C=C/c2ccccc2)c(O)c1,·,·,8%[13.5 µM]
CCNc1c2c(nc3ccccc13)CC(C)(C)CC2=O,-5%,10,14µM*
CCCC(=O)NC(=S)Nc1cccc(C(C)=O)c1,16µM*,-9,-11%
CC(=O)Nc1cc(C(C)(C)C)c(O)c(C(C)(C)C)c1,-9%,13,11µM*
Cc1ccc(NC(=S)/C(=C(\[O-])c2ccc(Cl)s2)[n+]2cccc(CO)c2)cc1C,·,·,14µM*
O=C(Nc1ccc(F)cc1)N1CCC(c2nc3c(nnn3Cc3cccc(Cl)c3)c(=O)[nH]2)CC1,8.9µM*,5,12%
Cc1ccc(-c2ccc(SCC(=O)c3ccccc3)nn2)cc1,?,4,?
O=C(C1CCN(C2CC(=O)N(Cc3ccccc3)C2=O)CC1)N1CCCCCC1 (centres undefined),?,3,11µM*
COc1ccc(-n2c(=O)c(C)nc3cnc(N(C)C)nc32)cc1,-8%,·,?
Cc1cccc(NC(=O)CSc2nc3nc4c(cc3c(=O)n2-c2ccccc2)CCCC4)c1,-25%,-8,?
COc1ccc(S(=O)(=O)N2CC(O)C[C@H]2C(=O)OCC(=O)N2CCCCCC2)cc1 (some centres undefined),·,·,9%
Cc1cc2ccccc2c(=O)n1CC(=O)N1CCN(c2cccc(Cl)c2)CC1,-16%,-29,-1%
O=C(C1CC1)N1CCN(c2ccnc3cc(Cl)ccc23)CC1,·,·,42%
Cc1ccc(NC(=O)CCSCCC(=O)Nc2ccc(C)c(C)c2)cc1C,-24%,3,18µM*
CCN(CC)S(=O)(=O)c1cccc(C(=O)NC(Cc2c[nH]c3ccccc23)c2nnc3n2CCC3)c1 (centres undefined),-1%,·,-1%
CCOC(=O)Nc1sc(C)c(C)c1C(N)=O,-4%,-4,3%
COc1ccc(CN2C(=O)CS(=O)CC2=O)cc1OC,-12%,8,8.9µM*
O=C(Nc1ccsc1C(=O)NC1CCCCC1)c1ccc(F)cc1,-18%,-11,?
O=C(Nc1ccccc1)NC(Cc1ccc(O)cc1)C(=O)O (centres undefined),·,·,5%
CCOC(=O)c1ccc(N2C(=O)CC(N(C)CCc3ccc(OC)c(OC)c3)C2=O)cc1 (centres undefined),-3%,2,10µM*
Cc1ccc(NC(=O)CC(NCC2CCCO2)C(=O)O)cc1C (centres undefined),·,·,8%
Cc1c([N+](=O)[O-])ccc(S(=O)(=O)N2CCC(C(N)=O)CC2)c1C,-7%,·,-10%
SMILES,HPGD inh,IMPase inh,ALDH1A1 block
O=C(Cc1nn[nH]n1)NCc1ccccc1Cl,-6%,-4,?
CN(C)S(=O)(=O)c1ccc(Cl)c(-c2nnc3n2CCCCC3)c1,·,·,-2%
Cn1c2ccccc2c2n[nH]c(=O)nc21,·,·,-2%
CC(C)C(C(=O)O)N1CCS(=O)(=O)CC1 (centres undefined),·,·,6%
O=C(NC(NC(=S)Nc1ccc(Cl)cc1)C(Cl)(Cl)Cl)c1ccco1 (centres undefined),-10%,·,?
CCOc1ccc(C(=O)NC(=S)Nc2cccc(NC(=O)c3ccco3)c2)cc1[N+](=O)[O-],-28%,-4,3.2µM*
O=C(Nc1ccc(Oc2cccnc2)nc1)c1ccc(C(F)(F)F)cc1,·,·,10%
Cc1ccc(CNC(=O)CCCn2c(=O)c3ccccc3n(CC(=O)Nc3ccc(C)c(C)c3)c2=O)cc1,·,-5,·
Cn1c(N=NC(=O)c2ccccc2)c(O)c2ccccc21,-15%,·,?
CCN(CC)C(=O)CSc1nc2ccccc2c(=O)n1CC1CCCCC1,·,24,11µM*
Cn1cc(/C=N/NC(=O)c2cccc([N+](=O)[O-])c2)c2ccccc21,-12%,·,2%
Fc1ccc(CN2CCN3CCCC3C2C2CCCCC2)cc1F (centres undefined),-6%,9,12%
COc1ccccc1NC(=S)NCc1ccco1,-29%,-5,-11%
COc1cccc(/C(=N/O)C2CC2c2ccc(Cl)cc2)c1 (centres undefined),·,·,15%
